Read-out in assay [1]: alkyl and aryl transferase (GSTA2), GSTA2 (gene 2939)
Put plainly: CLD_GSTA2_6hr: CellzDirect (CLD) Gene Expression Assay for alkyl and aryl transferase (GSTA2) at 6 hours (AID 2283666). The gist of the method:
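GSTA2 transcript induction at 6 h, quantified by nuclease protection (qNPA) with chemiluminescent detection, in human liver primary hepatocytes exposed to several compound concentrations with 0.2% DMSO as baseline; phase-contrast morphology annotated apparent cytotoxicity.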

Assay [2] in a line: Tanguay_ZF_120hpf_TR_legacy: (Legacy) Oregon State University Tanguay Lab 120 Hour Post-fertilization zebrafish Assay for Touch Response (AID 2283667). The gist of the method: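 Readout is presence or absence of touch response in 120 hpf zebrafish larvae, assessed by brightfield observation after continuous static exposure at 28C. Final vehicle was 0.64% (vol/vol) DMSO.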
Read-out in assay [3]: organic anion transporter (SLCO1B1), SLCO1B1 (gene 10599)
The experiment in a line: CLD_SLCO1B1_6hr: CellzDirect (CLD) Gene Expression Assay for organic anion transporter (SLCO1B1) at 6 hours (AID 2283668).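 Further: active means mRNA induction above DMSO baseline.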 The gist of the method: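 SLCO1B1 mRNA induction measured 6 h after dosing by quantitative nuclease protection with chemiluminescent read-out, in human primary hepatocyte cultures given chemicals at several concentrations (vehicle 0.2% DMSO). Increase over DMSO baseline fitted; morphology-based cytotoxicity annotated yes/no.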

Read-out in assay [4]: glucuronosyltransferase (UGT1A1), UGT1A1 (gene 54658)
The experiment in a line: CLD_UGT1A1_6hr: CellzDirect (CLD) Gene Expression Assay for glucuronosyltransferase (UGT1A1) at 6 hours (AID 2283672). The gist of the method:
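UGT1A1 mRNA induction, read by quantitative nuclease protection assay, 6 h after dosing primary human hepatocytes (two donors, 0.2% DMSO vehicle). Gain of signal fitted relative to vehicle.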

Assay [5] is described as follows: CLD_ACTIN_6hr: CellzDirect (CLD) Gene Expression Assay for Baseline Control (Actin) at 6 hours (AID 2283676).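 Further: active means increased actin mRNA relative to DMSO vehicle.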 The gist of the method:
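Baseline actin transcript level measured by qNPA (S1 nuclease protection, chemiluminescence) in human hepatocyte cultures 6 h after chemical exposure; 0.2% DMSO vehicle as reference, cytotoxicity noted from morphology.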

Read-out in assay [6]: xenobiotic metabolism (CYP1A2), CYP1A2 (gene 1544)
The experiment in a line: CLD_CYP1A2_24hr: CellzDirect (CLD) Gene Expression Assay for xenobiotic metabolism (CYP1A2) at 24 hours (AID 2283683). The gist of the method: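 CYP1A2 mRNA induction measured by quantitative nuclease protection (chemiluminescent) in human primary hepatocytes 24 h after multi-concentration chemical dosing with daily fresh solutions. DMSO (0.2%) baseline; positive-direction fitting; morphology-based cytotoxicity noted.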

Read-out in assay [7]: ABC Transporter (ABCB1), ABCB1 (gene 5243)
The experiment in a line: CLD_ABCB1_24hr: CellzDirect (CLD) Gene Expression Assay for ABC Transporter (ABCB1) at 24 hours (AID 2283684).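 On AC50: potency for increase in ABCB1 mRNA relative to DMSO vehicle.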 Summed up: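 ABCB1 mRNA induction versus 0.2% DMSO vehicle was read by qNPA chemiluminescence at 24 h. Cultured human hepatocytes from two donor preparations received daily fresh dosing, and phase-contrast cytotoxicity calls were annotated alongside the data.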

Read-out in assay [8]: Cytochrome P450 2B6 (Homo sapiens) (UniProt P20813)
Put plainly: CLD_CYP2B6_24hr: CellzDirect (CLD) Gene Expression Assay for xenobiotic metabolism (CYP2B6) at 24 hours (AID 2283686). The gist of the method: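 qNPA chemiluminescent measurement of mRNA at 24 hours in human primary hepatocyte cultures from two donor preparations, with daily fresh dosing and 0.2% DMSO vehicle as baseline. Morphology-based cytotoxicity flagged yes/no.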

Read-out in assay [9]: Cytochrome P450 2C19 (Homo sapiens) (UniProt P33261)
The experiment in a line: CLD_CYP2C19_24hr: CellzDirect (CLD) Gene Expression Assay for xenobiotic metabolism (CYP2C19) at 24 hours (AID 2283687).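 Further: activity means mRNA induction above DMSO vehicle baseline.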 The gist of the method: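 CYP2C19 mRNA was quantified by qNPA chemiluminescence after 24 h of daily dosing of cultured human primary hepatocytes from two donors; vehicle was 0.2% DMSO, and increases over DMSO baseline were fitted.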

Read-out in assay [10]: ABC Transporter (ABCB1), ABCB1 (gene 5243)
The experiment in a line: CLD_ABCB1_48hr: CellzDirect (CLD) Gene Expression Assay for ABC Transporter (ABCB1) at 48 hours (AID 2283695). The gist of the method:
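ABCB1 mRNA was measured by quantitative nuclease protection assay (chemiluminescence) 48 h after dosing. Human hepatocyte cultures from two separate donors received fresh dosing solutions daily for two days, with 0.2% DMSO as vehicle. Positive-direction fit against DMSO.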

Read-out in assay [11]: ABC Transporter (ABCB11), ABCB11 (gene 8647)
The experiment in a line: CLD_ABCB11_6hr: CellzDirect (CLD) Gene Expression Assay for ABC Transporter (ABCB11) at 6 hours (AID 2283675).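 Further: hits raise ABCB11 mRNA level so AC50 marks induction.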 Summed up:
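Read-out was ABCB11 mRNA gain of signal by quantitative nuclease protection assay, relative to 0.2% DMSO vehicle, 6 h post-dose. Cells were primary human hepatocytes from two donors, treated across multiple concentrations; phase-contrast cytotoxicity noted yes/no.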

Read-out in assay [12]: Cytochrome P450 2C19 (Homo sapiens) (UniProt P33261)
The experiment in a line: CLD_CYP2C19_6hr: CellzDirect (CLD) Gene Expression Assay for xenobiotic metabolism (CYP2C19) at 6 hours (AID 2283678). The gist of the method:
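CYP2C19 transcript induction was quantified by quantitative nuclease protection assay with chemiluminescent read-out, 6 h after dosing. Cells were primary human hepatocytes from two donor preparations, given fresh dosing solutions daily in 0.2% DMSO vehicle. Activity was relative to DMSO.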

Read-out in assay [13]: Cytochrome P450 3A4 (Homo sapiens) (UniProt P08684)
Put plainly: CLD_CYP3A4_6hr: CellzDirect (CLD) Gene Expression Assay for xenobiotic metabolism (CYP3A4) at 6 hours (AID 2283680). Summed up: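 CYP3A4 mRNA induction, 6 h after dosing of cultured primary human hepatocytes from two donors, read by quantitative nuclease protection (qNPA, chemiluminescence). Vehicle 0.2% DMSO as baseline; morphology-based cytotoxicity annotated yes/no.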

Read-out in assay [14]: Broad substrate specificity ATP-binding cassette transporter ABCG2 (Homo sapiens) (UniProt Q9UNQ0)
Put plainly: CLD_ABCG2_24hr: CellzDirect (CLD) Gene Expression Assay for ABC Transporter (ABCG2) at 24 hours (AID 2283685). Summed up: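 ABCG2 mRNA induction, read as gain of chemiluminescent signal over 0.2% DMSO, was measured by quantitative nuclease protection at 24 h. Cultured human liver hepatocytes were given fresh dosing solutions of test chemicals at several concentrations each day.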

Read-out in assay [15]: organic anion transporter (SLCO1B1), SLCO1B1 (gene 10599)
The experiment in a line: CLD_SLCO1B1_24hr: CellzDirect (CLD) Gene Expression Assay for organic anion transporter (SLCO1B1) at 24 hours (AID 2283690). Summed up: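 SLCO1B1 mRNA induction read at 24 h by quantitative nuclease protection assay (chemiluminescence), analyzed against DMSO baseline. Human hepatocyte cultures from separate donors received fresh dosing solutions daily; vehicle 0.2% DMSO; cytotoxicity flagged by phase-contrast morphology.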

Read-out in assay [16]: sulfotransferase (SULT2A), SULT2A1 (gene 6822)
The experiment in a line: CLD_SULT2A_24hr: CellzDirect (CLD) Gene Expression Assay for sulfotransferase (SULT2A) at 24 hours (AID 2283694). The gist of the method: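 mRNA is measured by qNPA: probe hybridisation, S1 nuclease digestion, chemiluminescence, in lysates from human primary hepatocytes harvested 24 h after daily dosing. Vehicle was 0.2% DMSO. Phase-contrast microscopy flagged cytotoxicity (yes/no).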

Read-out in assay [17]: xenobiotic metabolism (CYP1A1), CYP1A1 (gene 1543)
The experiment in a line: CLD_CYP1A1_24hr: CellzDirect (CLD) Gene Expression Assay for xenobiotic metabolism (CYP1A1) at 24 hours (AID 2283673).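 Further: CYP1A1 mRNA level by quantitative nuclease protection with chemiluminescence.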 Summed up:
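Transcript levels were read at 24 h by qNPA chemiluminescence in human liver primary cells. Cells got daily fresh dosing at multiple concentrations (vehicle 0.2% DMSO). Induction fitted upward against DMSO; phase-contrast cytotoxicity annotated.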

Read-out in assay [18]: ABC Transporter (ABCB11), ABCB11 (gene 8647)
Put plainly: CLD_ABCB11_24hr: CellzDirect (CLD) Gene Expression Assay for ABC Transporter (ABCB11) at 24 hours (AID 2283674; active means hit-call score of the fitted dose curve at least 0.9, where 1 is the maximum; inactive means score below 0.9). Summed up:
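ABCB11 transcript was quantified by qNPA chemiluminescence in cultured human liver hepatocytes 24 hours after dosing. Fresh dosing solutions were applied on consecutive days, against a 0.2% DMSO vehicle. Cytotoxicity was noted by phase-contrast morphology.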

Assay [19] in a line: CCTE_Padilla_ZF_144hpf_TERATOSCORE: (Legacy) CCTE's 144 Hour Post-fertilization zebrafish Assay Teratoscore, Padilla Lab (AID 2283679; active means hit-call score of the fitted dose curve at least 0.9, where 1 is the maximum; inactive means score below 0.9;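 on AC50: zebrafish embryos with chorions exposed by immersion from 6-8 hpf to 5 dpf with daily renewal; teratogenicity score from eye scoring of death hatching and malformations at 144 hpf; higher score means more developmental defects relative to DMSO baseline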). The gist of the method: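 Larvae scored by eye at 144 hpf for death, hatching and malformations after a day in clean Hanks'. Before that, daily-renewed exposure at 80 uM (0.4% DMSO, 26C) from roughly 6-8 hpf through 5 dpf, 4 embryos per chemical.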

Results filed as inconclusive are left out. More than one record can exist for a structure, and the calls need not agree. The source made the active and inactive calls. How the source made its calls, unless noted: active means hit-call score of the fitted dose curve at least 0.9, where 1 is the maximum; inconclusive means response in the unintended direction; inactive means score below 0.9.

Chain of Cytochrome P450 3A4 (Homo sapiens) (P08684 whole entry, looked up): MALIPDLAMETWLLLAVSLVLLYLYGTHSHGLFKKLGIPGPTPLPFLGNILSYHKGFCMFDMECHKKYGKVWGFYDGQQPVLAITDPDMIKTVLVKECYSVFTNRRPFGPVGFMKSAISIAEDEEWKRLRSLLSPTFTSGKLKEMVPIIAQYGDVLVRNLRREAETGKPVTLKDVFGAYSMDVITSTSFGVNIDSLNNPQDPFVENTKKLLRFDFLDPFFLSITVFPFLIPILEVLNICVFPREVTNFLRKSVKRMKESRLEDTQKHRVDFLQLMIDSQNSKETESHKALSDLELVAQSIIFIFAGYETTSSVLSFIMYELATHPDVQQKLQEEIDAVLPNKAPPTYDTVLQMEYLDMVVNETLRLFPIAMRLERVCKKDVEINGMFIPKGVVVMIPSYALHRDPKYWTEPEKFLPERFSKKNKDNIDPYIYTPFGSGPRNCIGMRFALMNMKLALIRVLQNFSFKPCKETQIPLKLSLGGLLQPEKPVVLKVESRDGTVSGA
Chain of Broad substrate specificity ATP-binding cassette transporter ABCG2 (Homo sapiens) (Q9UNQ0 whole entry, looked up): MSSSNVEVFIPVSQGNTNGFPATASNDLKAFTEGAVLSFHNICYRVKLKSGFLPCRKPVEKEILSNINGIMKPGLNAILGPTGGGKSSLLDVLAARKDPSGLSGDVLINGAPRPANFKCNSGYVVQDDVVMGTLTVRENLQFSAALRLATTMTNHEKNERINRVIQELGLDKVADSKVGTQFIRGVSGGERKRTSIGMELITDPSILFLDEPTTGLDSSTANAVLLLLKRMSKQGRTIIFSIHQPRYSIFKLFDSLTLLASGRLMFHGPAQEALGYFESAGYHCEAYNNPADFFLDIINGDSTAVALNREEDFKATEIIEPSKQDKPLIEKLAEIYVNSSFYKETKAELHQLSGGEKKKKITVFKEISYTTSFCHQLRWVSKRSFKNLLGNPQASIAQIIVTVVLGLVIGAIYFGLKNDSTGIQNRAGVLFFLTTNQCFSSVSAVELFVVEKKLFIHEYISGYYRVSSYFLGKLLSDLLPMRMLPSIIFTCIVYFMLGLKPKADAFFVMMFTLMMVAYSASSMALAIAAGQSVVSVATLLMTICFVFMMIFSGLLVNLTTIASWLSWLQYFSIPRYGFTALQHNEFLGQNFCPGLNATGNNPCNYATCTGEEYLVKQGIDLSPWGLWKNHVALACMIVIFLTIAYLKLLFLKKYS
Chain of Cytochrome P450 2C19 (Homo sapiens) (P33261 whole entry, looked up): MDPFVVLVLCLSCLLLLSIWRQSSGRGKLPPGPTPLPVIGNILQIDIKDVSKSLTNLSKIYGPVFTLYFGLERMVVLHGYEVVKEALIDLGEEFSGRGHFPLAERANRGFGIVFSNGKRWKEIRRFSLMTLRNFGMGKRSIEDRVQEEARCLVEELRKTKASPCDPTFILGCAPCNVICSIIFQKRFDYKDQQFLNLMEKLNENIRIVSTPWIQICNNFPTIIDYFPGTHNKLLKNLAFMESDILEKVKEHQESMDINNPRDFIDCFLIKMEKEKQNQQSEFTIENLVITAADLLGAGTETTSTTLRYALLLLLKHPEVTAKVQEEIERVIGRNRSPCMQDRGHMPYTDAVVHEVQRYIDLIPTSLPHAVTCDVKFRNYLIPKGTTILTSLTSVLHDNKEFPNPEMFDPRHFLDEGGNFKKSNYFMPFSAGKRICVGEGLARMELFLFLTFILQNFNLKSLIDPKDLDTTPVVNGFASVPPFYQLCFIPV

Broadly, the AC50 is the midpoint of the concentration-response curve, whichever way the signal moves. For `CCN(CC)C(=O)c1cccc(C)c1`, the result in [1], in assay [2], in [3], in assay [4], in [5] and in assay [6] was inactive. For the same compound, the compound was called inactive in assay [7], in assay [9] and in assay [10]. In addition, in assay [8], the AC50 was 20 µM (active).
Take `CCCOC(=O)NCCCN(C)C`: the result in [1], in assay [2], in [11], in [5], in [12] and in assay [13] was inactive. In addition, the result in assay [7], in assay [14], in assay [8], in assay [15], in [16] and in assay [10] was inactive.
In the case of `CCCN(CCC)C(=O)SCC`, the result in assay [1], in assay [2], in assay [3], in [4], in assay [17] and in [18] was inactive. Also, the compound was classed as inactive in [5], in assay [12], in assay [13], in assay [6], in assay [7] and in [14]. For the same compound, the outcome in [8], in [9], in [15], in assay [16] and in assay [10] was inactive. Further, the concentration at half-maximal activity (AC50) in assay [8] is 0.0274 µM (active).
As for `CC(C)(C)[C@@H](O)[C@@H](Cc1ccc(Cl)cc1)n1cncn1`, the result in assay [1], in [2], in assay [4], in assay [5], in assay [13] and in assay [6] was inactive. Also, the compound was called inactive in assay [14], in assay [16] and in assay [10]. Besides, the concentration at half-maximal activity (AC50) was 12.1 µM (active) in assay [17], 46.7 µM (active) in assay [19], 9.46 µM (active) in assay [7] and 2 µM (active) in [8].
In the case of `COc1nc(C)nc(NC(=O)NS(=O)(=O)c2ccccc2OCCCl)n1`, the result in assay [1], in [3], in assay [4], in assay [17], in assay [11] and in assay [5] was inactive. Besides, the compound was called inactive in assay [12], in [13], in assay [6], in [7], in assay [8] and in assay [9].
For the compound `CCNc1nc(N)nc(Cl)n1`, the compound was classed as inactive in assay [1], in assay [2], in assay [4], in assay [17], in assay [18] and in assay [11]. Moreover, the result in [19], in assay [13], in assay [6], in assay [7], in [8] and in assay [15] was inactive. The call in [10] was inactive.

These data come from PubChem BioAssay (EPA / NIEHS).
